# Measurements from PubChem BioAssay (NCI).
# Compounds without any hit were thinned out: in the full panel of roughly 83,000, 20% have a hit.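 Percent growth is the endpoint: 0 to 100 indicates growth inhibition (40 means 60% inhibition), 0 means no net growth, and negative values indicate cell death.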 Active and inactive are the calls of the source. How the source made its calls: active means growth percent below 10; inactive means the rest.
# Test system: NCI-H522 lung
# Test: NCI-60 one-dose screen, 48 h (100 = growth as untreated, 0 = no growth, -100 = all killed)
# Conditions: 10 µM
row,SMILES,growth
1,Cc1ccc(NC(=O)CSc2nc3ccccc3c(=O)n2CCc2ccccc2)c(C(=O)O)c1,90.1% (inactive)
2,CCn1cc(C(=O)O)c(=O)c2cnc(N3CCCC3)nc21,101% (inactive)
3,Oc1[nH]c2ccc(Cl)cc2c1/C=c1/ccc2c(c1)N=C(c1cc(F)cc(F)c1)N=2,33.7% (inactive)

# Test system: A549/ATCC NSCLC
# Test: as above
# Conditions: 10 µM
row,SMILES,growth
1,CN(C)CCOc1nc2ccccc2c2c1-c1ccc(Cl)cc1C2=O,-28.4% (active)
2,CCOC(=O)C(CSC(c1ccccc1)(c1ccccc1)c1ccccc1)NC(=O)C(CSC(c1ccccc1)(c1ccccc1)c1ccccc1)NC(c1ccccc1)(c1ccccc1)c1ccccc1 (centres undefined),95.1% (inactive)
3,O=C1OCC2=C1C(c1cccc(Cl)c1)c1cc3c(cc1N2CCO)CCC3 (centres undefined),11.7% (inactive)
4,O=C(Nc1ccc(Cl)cc1)N1NC(c2ccc(Cl)cc2)C=C1c1ccccc1 (centres undefined),89.9% (inactive)
5,S=c1[nH]ccn1-c1c(Cl)cccc1Cl,28.9% (inactive)
6,O=c1c2ccccc2nc(SCCN2CCCCC2)n1CCc1ccccc1,87.9% (inactive)
7,COc1cc2cc3c(nc2cc1OC)CCN3Cc1ccc(NC(=O)c2ccc(Cl)c(C(F)(F)F)c2)cc1,97% (inactive)
8,CN(C)C(=S)N/N=C\C=N/NC(=S)N(C)C,40.1% (inactive)
9,CCCCCCCCCCCCCCCC(=O)OC1[C@@H](OC(=O)CCCCCCCCCCCCCCC)[C@@H](C(=O)N[C@@H](CCCCN)C(=O)OC)O[C@H]1n1cnc2c(=O)[nH]c(NC(=O)C(C)C)nc21 (some centres undefined),99.8% (inactive)
10,CSc1nn(-c2ccccc2)c2ncnc(Oc3ccccc3)c12,87.3% (inactive)
11,COc1ccc(/C=C/C(=O)Nc2ccc(-c3nc4ccc(OC)cc4s3)cc2)cc1,103% (inactive)
12,O=C(/C=C/c1cc2ccccc2[nH]c1=O)c1ccc2c(c1)OCO2,93.4% (inactive)
13,COc1ccc(N2C(=O)C3c4[nH]c5ccc(OCc6ccccc6)cc5c4C4CCC(C(C)C)CC4C3C2=O)cc1 (centres undefined),99.4% (inactive)
14,COc1cc(C(=C2O[C@@H]([C@H]3COC(C)(C)O3)[C@H]3OC(C)(C)O[C@@H]23)c2cc(OC)c(OC)c(OC)c2)cc(OC)c1OC,106% (inactive)
15,COc1ccc(C2=Nc3c(C)nn(-c4ccccc4)c3NC(c3ccc(Oc4ccnc5cc(Cl)ccc45)c(OC)c3)C2)cc1 (centres undefined),84% (inactive)
16,NC(=O)SCC(=O)Nc1ccc(S(N)(=O)=O)cc1,103% (inactive)

row,SMILES,growth
1,c1ccc([I+]c2ccccc2)cc1,48.7% (inactive)
2,CCN1CCCC1CNC(=O)c1ncc(-c2ccc(C(F)(F)F)cc2)c(NC2CCCCCC2)n1 (centres undefined),77.2% (inactive)
3,Cc1ccc(N=Nc2c(N)nc(N)[nH]c2=O)cc1C,104% (inactive)
4,COc1ccc(/C=C2/CN(C(=O)c3ccc(C)cc3)C/C(=C\c3ccc(OC)cc3)C2=O)cc1,87.9% (inactive)
5,COc1cc(-c2cc(/C=C3\C(=O)Nc4cc(Cl)ccc43)[nH]n2)cc(OC)c1OC,43% (inactive)
6,O=C(Nc1cccc(-n2cc(-c3ccncc3)c(-c3ccc(O)c(Cl)c3)n2)c1)c1ccc(N2CCOCC2)c(C(F)(F)F)c1,22.9% (inactive)
7,COc1ccccc1CNCCCN1C(=O)c2ccc3c4c(ccc(c24)C1=O)C(=O)N(CCCN)C3=O,-28% (active)
8,N=c1c2c(-c3ccccc3)c(-c3ccccc3)n(Cc3ccccc3)c2ncn1CCCO,17.3% (inactive)
9,CCCC(F)C(=O)O (centres undefined),92% (inactive)
10,O=C(N/N=C\c1cc(Cl)ccc1[N+](=O)[O-])c1ccco1,90.7% (inactive)
11,COC(=O)c1ccc(=O)oc1,101% (inactive)
12,CN(Cc1ccccc1)Cc1ccc([N+](=O)[O-])cc1I,93.6% (inactive)
13,O=C(CCCCC(=O)Nc1ccc2c(c1)/C(=C/c1ccc[nH]1)C(=O)N2)NO,95.6% (inactive)
14,O=C(C[P+](c1ccccc1)(c1ccccc1)c1ccccc1)C[P+](c1ccccc1)(c1ccccc1)c1ccccc1,-27.9% (active)
15,N=C(N)c1ccc(-c2ccc(-c3ccccc3)o2)nc1,77.8% (inactive)
16,COc1cc(/C=C2\CCCC3=C2N=C2SC=NN2C3c2cc(OC)c(OC)c(OC)c2)cc(OC)c1OC (centres undefined),13.1% (inactive)

# Test system: 786-0 renal
# Test: as above
# Conditions: 10 µM
row,SMILES,growth
1,CN(C)CCOc1nc2ccccc2c2c1-c1ccc(Cl)cc1C2=O,12.7% (inactive)
2,CCOC(=O)C(CSC(c1ccccc1)(c1ccccc1)c1ccccc1)NC(=O)C(CSC(c1ccccc1)(c1ccccc1)c1ccccc1)NC(c1ccccc1)(c1ccccc1)c1ccccc1 (centres undefined),104% (inactive)
3,O=C1OCC2=C1C(c1cccc(Cl)c1)c1cc3c(cc1N2CCO)CCC3 (centres undefined),18% (inactive)
4,O=C(Nc1ccc(Cl)cc1)N1NC(c2ccc(Cl)cc2)C=C1c1ccccc1 (centres undefined),92.1% (inactive)
5,S=c1[nH]ccn1-c1c(Cl)cccc1Cl,98.8% (inactive)
6,Cc1ccc(NC(=O)CSc2nc3ccccc3c(=O)n2CCc2ccccc2)c(C(=O)O)c1,90.5% (inactive)
7,O=S(=O)(NCCCNc1nccc(-c2c(-c3ccc(F)cc3)nc3sccn23)n1)c1ccc(F)cc1,59% (inactive)
8,CCn1cc(C(=O)O)c(=O)c2cnc(N3CCCC3)nc21,92.6% (inactive)
9,O=c1c2ccccc2nc(SCCN2CCCCC2)n1CCc1ccccc1,86.7% (inactive)
10,COc1cc2cc3c(nc2cc1OC)CCN3Cc1ccc(NC(=O)c2ccc(Cl)c(C(F)(F)F)c2)cc1,105% (inactive)
11,CN(C)C(=S)N/N=C\C=N/NC(=S)N(C)C,85.3% (inactive)
12,COc1cc(Cl)cc(-c2nn(-c3cccc(NC(=O)c4ccc(Cl)c(Cl)c4)c3)cc2-c2ccncc2)c1,74.1% (inactive)
13,CCCCCCCCCCCCCCCC(=O)OC1[C@@H](OC(=O)CCCCCCCCCCCCCCC)[C@@H](C(=O)N[C@@H](CCCCN)C(=O)OC)O[C@H]1n1cnc2c(=O)[nH]c(NC(=O)C(C)C)nc21 (some centres undefined),98.1% (inactive)
14,CSc1nn(-c2ccccc2)c2ncnc(Oc3ccccc3)c12,92.9% (inactive)
15,COc1ccc(/C=C/C(=O)Nc2ccc(-c3nc4ccc(OC)cc4s3)cc2)cc1,103% (inactive)
16,O=C(/C=C/c1cc2ccccc2[nH]c1=O)c1ccc2c(c1)OCO2,102% (inactive)
17,COc1ccc(N2C(=O)C3c4[nH]c5ccc(OCc6ccccc6)cc5c4C4CCC(C(C)C)CC4C3C2=O)cc1 (centres undefined),97.6% (inactive)
18,COc1cc(C(=C2O[C@@H]([C@H]3COC(C)(C)O3)[C@H]3OC(C)(C)O[C@@H]23)c2cc(OC)c(OC)c(OC)c2)cc(OC)c1OC,97.2% (inactive)
19,COc1ccccc1/C=C/C(=O)c1ccccc1,98.4% (inactive)
20,COc1ccc(C2=Nc3c(C)nn(-c4ccccc4)c3NC(c3ccc(Oc4ccnc5cc(Cl)ccc45)c(OC)c3)C2)cc1 (centres undefined),89.8% (inactive)

row,SMILES,growth
1,NC(=O)SCC(=O)Nc1ccc(S(N)(=O)=O)cc1,107% (inactive)
2,c1ccc([I+]c2ccccc2)cc1,61% (inactive)
3,CCN1CCCC1CNC(=O)c1ncc(-c2ccc(C(F)(F)F)cc2)c(NC2CCCCCC2)n1 (centres undefined),84.5% (inactive)
4,Cc1ccc(N=Nc2c(N)nc(N)[nH]c2=O)cc1C,91.2% (inactive)
5,COc1ccc(/C=C2/CN(C(=O)c3ccc(C)cc3)C/C(=C\c3ccc(OC)cc3)C2=O)cc1,99.9% (inactive)
6,COc1cc(-c2cc(/C=C3\C(=O)Nc4cc(Cl)ccc43)[nH]n2)cc(OC)c1OC,93.7% (inactive)
7,O=C(Nc1cccc(-n2cc(-c3ccncc3)c(-c3ccc(O)c(Cl)c3)n2)c1)c1ccc(N2CCOCC2)c(C(F)(F)F)c1,8.9% (active)
8,COc1ccccc1CNCCCN1C(=O)c2ccc3c4c(ccc(c24)C1=O)C(=O)N(CCCN)C3=O,4.32% (active)
9,N=c1c2c(-c3ccccc3)c(-c3ccccc3)n(Cc3ccccc3)c2ncn1CCCO,48.3% (inactive)
10,CCCC(F)C(=O)O (centres undefined),97.2% (inactive)
11,O=C(N/N=C\c1cc(Cl)ccc1[N+](=O)[O-])c1ccco1,95.6% (inactive)
12,COC(=O)c1ccc(=O)oc1,99.4% (inactive)
13,Oc1[nH]c2ccc(Cl)cc2c1/C=c1/ccc2c(c1)N=C(c1cc(F)cc(F)c1)N=2,85.9% (inactive)
14,CN(Cc1ccccc1)Cc1ccc([N+](=O)[O-])cc1I,97.8% (inactive)
15,O=C(CCCCC(=O)Nc1ccc2c(c1)/C(=C/c1ccc[nH]1)C(=O)N2)NO,94.4% (inactive)
16,O=C1/C(=C/c2ccc(Cl)cc2)SC(=Nc2ccc(Cl)cc2)N1Cc1nc2ccccc2[nH]1,92.3% (inactive)
17,O=C(C[P+](c1ccccc1)(c1ccccc1)c1ccccc1)C[P+](c1ccccc1)(c1ccccc1)c1ccccc1,-97.9% (active)
18,N=C(N)c1ccc(-c2ccc(-c3ccccc3)o2)nc1,90.7% (inactive)
19,COc1cc(/C=C2\CCCC3=C2N=C2SC=NN2C3c2cc(OC)c(OC)c(OC)c2)cc(OC)c1OC (centres undefined),32% (inactive)
